# Measurements published in PubChem BioAssay.
# Activity calls are given as the source filed them.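 Rule for the calls, unless noted: active = compound raises GLP1 secretion from the human gut endocrine cells, with no numeric limit stated; inactive = the rest.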
# Columns and labels:
# [1] = Wnt pathway potentiators raising nuclear beta-catenin – imaging, WNT3A-conditioned medium, mouse C2C12, NPC library, primary screen (AID 1117326; in the data active = nuclear beta-catenin stimulation mostly above about 4.2%, no sharp cut-off; inactive = mostly below about 10%; note: reference of the scale not given here); details: stronger effect = higher value
# [2] = stimulators of insulin release from INS-1E, primary screen, cell-based, 5 mM glucose, NPC library (AID 1117329;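 active = compound raises insulin release from rat beta cells at 5 mM glucose, no numeric limit stated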; note: reference of the scale not given here); details: rat INS-1E insulin secretion, at 10 µM, stronger effect = higher value
# [3] = growth inhibition of GSK3B-pretreated HCT116 cells – cell-based, CellTiter-Glo, 0.2 to 20 µM (AID 1117336;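 active = compounds lowering colon cancer cell viability after pretreatment blocking the GSK3B kinase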); details: HCT116 viability after GSK3B inhibitor, at 20 µM, stronger effect = higher value
# [4] = inhibition of endothelial tube formation, primary screen, imaging, VEGF stimulated, CD31 staining, tube area, NPC library (AID 1117340;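 active = compound that reduces growth-factor-driven endothelial tube area in a mixed cell culture, no cutoff stated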); details: VEGF-stimulated ADSC/ECFC co-culture, at 10 µM, stronger effect = higher value
# [5] = GLP1 release stimulators, primary, NCI-H716, NPC library (AID 1117341); details: NCI-H716 cells, at 10 µM, stronger effect = higher value; note: reference of the scale not given here
# [6] = HCT116 colon cancer cell growth inhibition, primary screen, CellTiter-Glo luminescence, NPC library (AID 1117342;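 active = compounds that lower survival of HCT116 colon cancer cells in the luminescence readout, no numeric limit stated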); details: at 20 µM (top of the series)
# [7] = reduced SW480 viability measured with CellTiter-Glo, NPC library, primary (AID 1117343;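 active = compounds that lower viability of the colon cancer cells in the luminescence readout, with no numeric limit stated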); details: CellTiter-Glo luminescence; at 20 µM (top of the series)
# [8] = NPC library primary testing for decreased DLD-1 cell viability via CellTiter-Glo (AID 1117346;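 active = compounds that lower survival of DLD-1 colon cancer cells in the luminescence readout, no cutoff given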); details: DLD-1 viability, CellTiter-Glo luminescence; at 20 µM (top of the series)
SMILES,nuclear beta-catenin stimulation ([1]; at 10 µM),"nuclear beta-catenin stimulation ([1]; stimulation, at 2 µM)",insulin secretion stimulation [2],viability decrease [3],tube area decrease [4],GLP1 secretion stimulation [5],inhibition of viability [6],viability decrease (inhibition) [7],viability decrease (inhibition) [8]
CCC(=O)Nc1ccc(O)cc1,9.3% (inactive),1.9%,-2.2% (inactive),-1% (inactive),16% (inactive),4.4% (inactive),12.2% (inactive),27% (inactive),14.6% (inactive)
CN[C@@H]1[C@@H](O)[C@@H](O[C@@H]2[C@H](O)[C@H](O[C@H]3OC(CN)=CC[C@H]3N)[C@@H](N)C[C@H]2N)OCC1(C)O (stereo partly drawn),3.9% (inactive),5.2%,0.6% (inactive),-9.1% (inactive),0.1% (inactive),2.9% (inactive),-0.03% (inactive),-9.1% (inactive),-8.2% (inactive)
NC(=O)CC[C@@H](N)C(=O)O,2.1% (inactive),3.8%,-0.7% (inactive),-14.2% (inactive),15.2% (inactive),-0.1% (inactive),2.55% (inactive),11.4% (inactive),-7.9% (inactive)
O=[N+]([O-])c1ccc(/C=N\O)o1,2% (inactive),0.4%,-3.1% (inactive),35.1% (inactive),-16.1% (inactive),4% (inactive),8.8% (inactive),53.4% (active),4.47% (inactive)
CC[N+]1(CC)CCC(=C(c2ccccc2)c2ccccc2)C1C (stereo not drawn),-1.3% (inactive),-2.2%,1.7% (inactive),-4.6% (inactive),-9.4% (inactive),3.8% (inactive),22.7% (inactive),1.6% (inactive),34.6% (inactive)
CCCCCCCCCCCCCCCC[N+](C)(C)CC,13.3% (inactive),9.2%,0.7% (inactive),99% (active),106% (active),20.2% (active),99.1% (active),102% (active),101% (active)
CCOC(=O)C(=O)c1csc(NC=O)n1,-0.7% (inactive),-0.8%,2.4% (inactive),-15.5% (inactive),-9.4% (inactive),-2% (inactive),1.1% (inactive),-10.2% (inactive),7.8% (inactive)
O=C(O)Cc1ccc2c(c1)C(=O)c1ccccc1CO2,0.5% (inactive),0.6%,0.2% (inactive),-4.5% (inactive),-16.2% (inactive),1.7% (inactive),-7.1% (inactive),-5.2% (inactive),-10.1% (inactive)
CCCCC/C(C=O)=C\c1ccccc1,0.8% (inactive),4.5%,1% (inactive),-20.6% (inactive),30.3% (inactive),0.1% (inactive),1.1% (inactive),12.8% (inactive),-11.3% (inactive)
O=C(O)/C=C\C(=O)O,1.1% (inactive),1.9%,2.7% (inactive),-27.8% (inactive),-3.6% (inactive),-3.8% (inactive),4.1% (inactive),33.2% (inactive),-11% (inactive)
O=C(O)Cn1c(=O)n(Cc2ccc(Br)cc2F)c(=O)c2ccc(Cl)cc21,1.1% (inactive),-0.9%,2.4% (inactive),4.6% (inactive),21.7% (inactive),-1.6% (inactive),5% (inactive),-2.1% (inactive),-18.7% (inactive)
Nc1c(NC/C=C\COc2cc(CN3CCCCC3)ccn2)c(=O)c1=O,0.1% (inactive),-1.1%,0.1% (inactive),2.9% (inactive),1% (inactive),4% (inactive),8.6% (inactive),-4.4% (inactive),-5% (inactive)
Cc1c(C)n(Cc2ccccc2)c2ccc(C(=O)OCCN(C)C)cc12,12.1% (inactive),-0.2%,79.2% (active),90.9% (active),29.5% (inactive),10.7% (inactive),98.9% (active),88.7% (active),95% (active)
C/C=C(/C(=C/C)c1ccc(OC(C)=O)cc1)c1ccc(OC(C)=O)cc1,18.1% (inactive),2.9%,1.65% (inactive),108% (active),65.4% (active),11.9% (inactive),108% (active),129% (active),97.2% (active)
CC(C)NC(=O)c1ccc(C=O)cc1,0% (inactive),-0.8%,-0.75% (inactive),18.8% (inactive),-7.2% (inactive),2.1% (inactive),-5.1% (inactive),-15.1% (inactive),-5.8% (inactive)
COC(=O)[C@H]1[C@H]2C[C@@H]3c4[nH]c5cc(OC)ccc5c4CCN3C[C@H]2C[C@@H](OC(=O)/C=C/c2ccc(O)c(OC)c2)[C@@H]1OC,74.6% (active),3.6%,0.4% (inactive),91.8% (active),21% (inactive),0.1% (inactive),85% (active),142% (active),102% (active)

SMILES,nuclear beta-catenin stimulation ([1]; at 10 µM),"nuclear beta-catenin stimulation ([1]; stimulation, at 2 µM)",insulin secretion stimulation [2],viability decrease [3],tube area decrease [4],GLP1 secretion stimulation [5],inhibition of viability [6],viability decrease (inhibition) [7],viability decrease (inhibition) [8]
CC1(C)S[C@@H]2[C@H](NC(=O)C(c3ccccc3)S(=O)(=O)O)C(=O)N2[C@H]1C(=O)O (stereo partly drawn),1.3% (inactive),1.4%,-0.05% (inactive),5.8% (inactive),-2.3% (inactive),3.6% (inactive),1.3% (inactive),-0.2% (inactive),-1.8% (inactive)
CC(C)Cc1ccc(C(C)C(=O)OCc2ccccn2)cc1 (stereo not drawn),-0.2% (inactive),1.5%,-0.3% (inactive),-24% (inactive),-19.1% (inactive),0.1% (inactive),22.8% (inactive),40.9% (inactive),19.1% (inactive)
CC(=O)Nc1ccc(/C=N/NC(N)=S)cc1,0.3% (inactive),0.5%,-2.3% (inactive),-4.65% (inactive),-8.1% (inactive),4.3% (inactive),13.3% (inactive),13% (inactive),-1.8% (inactive)
CC(C)C(=O)OCc1cccc(OC(=O)[C@@H]2N3C(=O)[C@@H](NC(=O)Cc4ccccc4)[C@H]3SC2(C)C)c1,0.9% (inactive),-0.1%,2.2% (inactive),117% (active),-4.7% (inactive),3.4% (inactive),123% (active),60.1% (active),10.1% (inactive)
COc1ccc(/C(C)=C/C(=O)O)c(OC)c1,1.2% (inactive),0.1%,-0.4% (inactive),10.1% (inactive),-9.3% (inactive),1.3% (inactive),-0.3% (inactive),-19.9% (inactive),-10.1% (inactive)
O=C(COCCOCCOCC(=O)Nc1c(I)cc(I)c(C(=O)O)c1I)Nc1c(I)cc(I)c(C(=O)O)c1I,0.1% (inactive),-1.8%,2.45% (inactive),-23.9% (inactive),-2.4% (inactive),-3.2% (inactive),-13.4% (inactive),-37.4% (inactive),-13.3% (inactive)
C[C@@H](N)C(=O)O,1.4% (inactive),0%,-2.7% (inactive),9% (inactive),15.4% (inactive),5.9% (inactive),11.2% (inactive),44.4% (inactive),20.8% (inactive)
COC(=O)c1ccccc1C(=O)c1ccc(OCCN2CCCCC2)cc1,0.4% (inactive),0.7%,0.95% (inactive),26.9% (inactive),-5.8% (inactive),3.5% (inactive),39.7% (inactive),15.8% (inactive),39.7% (inactive)
CCCCCCCCCCCCCCNCCO,10.8% (inactive),10.6%,-1.5% (inactive),62.8% (active),103% (active),34.8% (active),32.6% (inactive),121% (active),103% (active)
CCOC(=O)C(=O)CCCCCCl,0.6% (inactive),-1.9%,1.45% (inactive),12.3% (inactive),-8.5% (inactive),-1% (inactive),12.6% (inactive),11.4% (inactive),0.1% (inactive)
O=C(c1cc(O)c(O)c(O)c1)c1ccc(O)c(O)c1O,1% (inactive),17.1%,6.1% (inactive),98.2% (active),8.9% (inactive),4.8% (inactive),69.7% (active),103% (active),58.6% (active)
CC(C)CCC[C@@H](C)[C@H]1CC[C@H]2[C@@H]3CC=C4C[C@@H](O)CC[C@]4(C)[C@@H]3CC[C@]12C,-0.4% (inactive),-1%,1% (inactive),26.9% (inactive),37.5% (inactive),-2.1% (inactive),43.2% (inactive),52.2% (active),41.9% (inactive)
O=C1Nc2cc(Cl)ccc2Oc2ccccc21,0% (inactive),-0.5%,-0.2% (inactive),55.1% (active),17.8% (inactive),-0.4% (inactive),10.7% (inactive),-6.3% (inactive),-57.3% (inactive)
CC(=O)CC/C=C(\C)CC/C=C(\C)CC/C=C(\C)CCC=C(C)C,2.6% (inactive),1.2%,-2.1% (inactive),-2.15% (inactive),19.6% (inactive),-1.7% (inactive),-35.4% (inactive),34.2% (active),0.15% (inactive)
COc1cccc2c1C(=O)c1c(O)c3c(c(O)c1C2=O)C[C@@](O)(C(=O)CO)C[C@@H]3O[C@H]1C[C@H](N)[C@H](O[C@@H]2CCCCO2)[C@H](C)O1,26.6% (active),79.4%,0.2% (inactive),78.8% (active),-67.7% (active),-0.8% (inactive),66.5% (active),81% (active),76% (active)
NC[C@@H]1O[C@H](O[C@H]2[C@H](O)[C@H](O[C@H]3[C@@H](O)[C@H](N)C[C@H](N)[C@H]3O[C@H]3O[C@H](CN)[C@H](O)[C@H](O)[C@H]3N)O[C@@H]2CO)[C@@H](N)[C@@H](O)[C@@H]1O,-0.3% (inactive),0.4%,3.2% (inactive),-8.9% (inactive),-22.4% (inactive),63.5% (active),9% (inactive),31.1% (inactive),5% (active)
